Measured values published in PubChem BioAssay.
Calls of active or inactive are those of the source. Unless noted, no rule for the calls is given here.

Experiments:
[1] = A549 cell viability effects, profiling panel, calcein-AM fluorescence, 48 h, basal (AID 1162); conditions: higher = more signal; also: test concentration not given here
[2] = adipocyte viability effects, profiling panel, cell-based, 3T3-L1 adipocytes, calcein-AM fluorescence, 48 h, basal (AID 1163); conditions: 3T3-L1 adipocytes viability, higher = more signal; also: test concentration not given here
[3] = HepG2 cell viability effects, profiling panel, calcein-AM fluorescence, 48 h, basal (AID 1164); conditions: higher = more signal; also: test concentration not given here
[4] = MM1S cell viability effects, profiling panel, calcein-AM fluorescence, 48 h, basal (AID 1165); conditions: higher = more signal;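 also: viability of MM1S multiple myeloma cells under basal unstimulated conditions; test concentration not given here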
[5] = basal RPMI8226 viability, no added stimulus, profiling panel, cell-based, calcein-AM fluorescence, 48 h, PK04 Diversity Set (AID 1166); conditions: RPMI8226 myeloma viability, higher = more signal;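 also: cells grown under basal conditions without added stimulus; test concentration not given here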
[6] = basal HepG2 mitochondrial membrane potential changes, profiling panel, cell-based, JC-1 fluorescence, 24 h, 100 nL compound (AID 1167); conditions: higher = more signal; also: test concentration not given here
[7] = basal 3T3-L1 adipocyte mitochondrial potential changes, profiling panel, cell-based, JC-1 fluorescence, 3T3-L1 adipocytes, 24 h, 100 nL compound (AID 1168); conditions: JC-1 mitochondrial fluorescence, higher = more signal, called active from +8 up or from −8 down; also: test concentration not given here
[8] = basal RPMI8226 mitochondrial membrane potential changes, profiling panel, cell-based, JC-1 fluorescence, 24 h, 100 nL compound (AID 1169); conditions: RPMI8226 myeloma, JC-1 mitochondrial potential fluorescence, higher = more signal; also: test concentration not given here
[9] = basal MM1S mitochondrial membrane potential changes, profiling panel, cell-based, JC-1 fluorescence, 24 h, 100 nL compound (AID 1170); conditions: higher = more signal; also: test concentration not given here
[10] = A549 lung cancer cell viability effects, profiling panel, resazurin fluorescence, 24 h, PK04 Diversity Set (AID 1171); conditions: higher = more signal, called active from +8 up or from −8 down; also: test concentration not given here
[11] = HepG2 liver cancer cell viability effects, profiling panel, resazurin fluorescence, 24 h, PK04 Diversity Set (AID 1172); conditions: higher = more signal; also: test concentration not given here
[12] = basal S. cerevisiae growth modulation, no modifier, primary screen, OD600, strain BY4716, 24 h, basal condition (AID 1173); conditions: OD600, 24 h, higher = more signal, called active from +8 up or from −8 down
[13] = MM1S myeloma cell viability, profiling panel, resazurin fluorescence, basal, 24 h, PK04 Diversity Set (AID 1174); conditions: higher = more signal, called active from +8 up or from −8 down;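 also: MM1S multiple myeloma cell line; test concentration not given here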
[14] = target: Dihydroorotate dehydrogenase (quinone), mitochondrial (Plasmodium falciparum (isolate 3D7)) (UniProt Q08210); assay: PfDHODH enzyme inhibitors, primary screen, biochemical, C-terminal His tag, absorbance 600 nm (AID 1175); conditions: DCIP absorbance 600 nm, higher = more signal, called active from +8 up or from −8 down;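 also: recombinant parasite enzyme with a five histidine tag at its C terminus; test concentration not given here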
[15] = P. aeruginosa biofilm formation inhibitors, primary screen, strain PAO1, LB-PBS medium, absorbance 600 nm (AID 1176); also: test concentration not given here; conditions: P. aeruginosa PAO1 growth/biofilm, A600, 12 h; higher = more signal
[16] = S. cerevisiae RM11-1a growth modifiers, primary screen, strain RM11-1a, OD600, basal, 24 h (AID 1177); conditions: OD600, 24 h, higher = more signal, called active from +8 up or from −8 down;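 also: cultures grown under basal conditions with no added stressor; test concentration not given here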
[17] = E. coli acrAB mutant growth effects, primary screen, E. coli filamentation inducers, strain DRC39, OD650, 24 h (AID 1178); conditions: higher = more signal, called active from +8 up or from −8 down;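 also: growth measured as culture turbidity by optical density at 650 nm; test concentration not given here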
[18] = E. coli acrAB mutant growth effects, primary screen, E. coli filamentation inducers, strain DRC39, OD650, 48 h (AID 1179);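 also: screen aims at cell division blockers that make cells filament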; conditions: E. coli DRC39 delta-acrAB growth, higher = more signal, called active from +8 up or from −8 down
[19] = RPMI8226 myeloma cell viability, profiling panel, resazurin fluorescence, basal, 24 h, PK04 Diversity Set (AID 1180); conditions: higher = more signal;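 also: RPMI8826 multiple myeloma cell line at 5000 cells per well; test concentration not given here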
[20] = target: E3 ubiquitin-protein ligase XIAP (Homo sapiens) (UniProt P98170); assay: XIAP binders, primary screen, biophysical, small-molecule microarray, fluorescence 635 nm (AID 1181); conditions: small-molecule microarray binding, higher = more signal;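 also: score merges 667 nm emission and signal to noise over triplicate slides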
Chain of E3 ubiquitin-protein ligase XIAP (Homo sapiens) (P98170 whole entry, looked up): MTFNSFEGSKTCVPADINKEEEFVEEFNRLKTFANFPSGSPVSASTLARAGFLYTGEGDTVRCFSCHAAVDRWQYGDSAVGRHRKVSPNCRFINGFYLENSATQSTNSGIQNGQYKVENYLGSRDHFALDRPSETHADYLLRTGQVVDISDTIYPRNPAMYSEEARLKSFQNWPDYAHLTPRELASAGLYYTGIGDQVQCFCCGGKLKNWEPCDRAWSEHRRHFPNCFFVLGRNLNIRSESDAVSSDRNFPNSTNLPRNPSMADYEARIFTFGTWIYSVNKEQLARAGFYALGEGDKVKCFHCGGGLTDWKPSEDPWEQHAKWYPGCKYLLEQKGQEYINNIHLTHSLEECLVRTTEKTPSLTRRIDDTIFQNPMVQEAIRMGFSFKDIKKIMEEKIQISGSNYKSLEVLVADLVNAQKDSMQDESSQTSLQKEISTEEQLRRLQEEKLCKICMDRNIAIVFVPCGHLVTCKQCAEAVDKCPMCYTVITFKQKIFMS

Chain of Dihydroorotate dehydrogenase (quinone), mitochondrial (Plasmodium falciparum (isolate 3D7)) (Q08210 whole entry, looked up): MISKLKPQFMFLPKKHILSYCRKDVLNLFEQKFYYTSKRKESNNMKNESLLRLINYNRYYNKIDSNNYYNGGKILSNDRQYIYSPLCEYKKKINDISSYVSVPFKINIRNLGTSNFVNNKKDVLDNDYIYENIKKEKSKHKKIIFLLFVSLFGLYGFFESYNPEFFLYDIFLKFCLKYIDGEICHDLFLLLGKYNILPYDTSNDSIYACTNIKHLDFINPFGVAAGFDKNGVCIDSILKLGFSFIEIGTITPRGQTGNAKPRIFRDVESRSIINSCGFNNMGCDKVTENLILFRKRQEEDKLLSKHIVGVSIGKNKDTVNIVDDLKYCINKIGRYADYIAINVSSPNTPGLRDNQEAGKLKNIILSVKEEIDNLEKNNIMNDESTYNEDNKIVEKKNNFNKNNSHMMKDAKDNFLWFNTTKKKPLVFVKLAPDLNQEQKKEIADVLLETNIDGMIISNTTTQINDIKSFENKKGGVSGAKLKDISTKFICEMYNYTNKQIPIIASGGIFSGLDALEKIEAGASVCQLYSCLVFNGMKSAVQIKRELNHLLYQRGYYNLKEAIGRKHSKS

SMILES	z-score [1]	z-score [2]	z-score [3]	z-score [4]	z-score [5]	z-score [6]	z-score [7]	z-score [8]	z-score [9]	z-score [10]	z-score [11]	z-score [12]	z-score [13]	composite z-score [14]	z-score [15]	z-score [16]	z-score [17]	z-score [18]	z-score [19]	composite z-score [20]
C=C(COC)/C(=C/C[C@H](OC(=O)c1ccncc1)c1cccc(OCCO)c1)c1cc(C(=O)OC)ccc1OC	0.404	0.987	-0.0353	-1.15	-0.686	1.51	0.246 (inactive)	-0.351	0.0566	1.14 (inactive)	0.13	-0.0964 (inactive)	0.544 (inactive)	-2.67 (inactive)	-0.21 (inactive)	-0.42 (inactive)	0.629 (inactive)	0.237 (inactive)	0.406	-0.102
COc1ccc(C#Cc2ccc3c(c2)[C@]2(C(=O)N3)[C@H](c3ccc(O)cc3)N3[C@H](c4ccccc4)[C@H](c4ccccc4)OC(=O)[C@H]3[C@@H]2C(=O)N2CCCCCCC2)cc1	0.334	1.01	0.629	-0.0384	-0.208	0.269	3.48 (inactive)	-0.538	0.366	-0.531 (inactive)	-0.527	-1.15 (inactive)	0.0901 (inactive)	-1.4 (inactive)	1.44 (inactive)	-0.404 (inactive)	-0.525 (inactive)	-0.469 (inactive)	0.326	0.536
[N-]=[N+]=NCc1ccccc1C[C@]1(C(=O)NCCN2CCOCC2)N=C(c2ccc(OCCCO)cc2)O[C@H]1c1ccccc1N=[N+]=[N-]	-0.872	0.233	-1.61	-1.68	-0.806	0.815	0.707 (inactive)	-1.02	-1.16	-0.901 (inactive)	-0.854	-0.318 (inactive)	-0.739 (inactive)	0.345 (inactive)	1.57 (inactive)	0.145 (inactive)	1.73 (inactive)	1.08 (inactive)	-1.85	0.317
COCCOC(=O)N1C(=O)[C@@]2(c3cc(C#CCNC(N)=O)ccc31)[C@H](c1ccc(OCCO)cc1)N1[C@H](c3ccccc3)[C@H](c3ccccc3)OC(=O)[C@H]1[C@@H]2C(=O)N1CCc2cc(OC)c(OC)cc2C1	1.24	0.427	0.34	0.451	-0.172	-1.04	1.65 (inactive)	-0.489	-1.32	-0.189 (inactive)	0.358	2.29 (inactive)	0.296 (inactive)	-0.597 (inactive)	2.26 (inactive)	3.21 (inactive)	0.583 (inactive)	0.582 (inactive)	0.665	-0.0999
COC(=O)[C@@]1(Cc2ccccc2)N=C(c2ccc(OCCCO)cc2)O[C@H]1c1ccccc1N=[N+]=[N-]	0.119	0.113	-2.06	-3.35	-4.04	1.12	-0.528 (inactive)	-1.11	-0.896	-1.83 (inactive)	-0.914	0.0975 (inactive)	-2.58 (inactive)	0.0308 (inactive)	1.49 (inactive)	1.57 (inactive)	0.368 (inactive)	0.752 (inactive)	-2.93	0.723
O=C1O[C@@H](c2ccccc2)[C@@H](c2ccccc2)N2[C@@H](c3ccc(O)cc3)[C@]3(C(=O)Nc4ccc(C#CC5=CCCCC5)cc43)[C@@H](C(=O)O)[C@H]12	1.09	0.369	1.2	-0.294	-0.412	-0.956	0.619 (inactive)	-0.177	1.04	1.86 (inactive)	1.46	-4.6 (inactive)	1.23 (inactive)	-2.56 (inactive)	2.85 (inactive)	-2.61 (inactive)	0.661 (inactive)	1.32 (inactive)	1.02	0.332
O=C/C=C/c1ccc2c(c1)OCO2	0.115	0.327	0.782	-0.251	0.658	1.4	-0.0743 (inactive)	0.365	0.386	-0.362 (inactive)	0.134	-12.8 (active)	-0.155 (inactive)	-1.32 (inactive)	0.227 (inactive)	-1.87 (inactive)	-1.34 (inactive)	0.594 (inactive)	-0.211	-0.118
CCOC(=O)C[C@H]1[C@H](OC(=O)Cc2ccc3c(c2)OCO3)[C@@H](NC(=O)c2ccc(-c3ccccc3)cc2)c2cc(OCCCO)ccc2N1C(=O)c1ccccc1	1.8	0.127	1.66	-0.262	0.0317	3.09	-0.288 (inactive)	0.965	-0.0178	0.328 (inactive)	0.0575	0.188 (inactive)	0.106 (inactive)	-0.0887 (inactive)	0.608 (inactive)	0.412 (inactive)	1.02 (inactive)	1.16 (inactive)	-0.264	-0.17
CC(=O)NCCCC[C@@H]1NC(=O)[C@H]2C[C@@H](C(=O)NCCCCCC[N+](C)(C)C)[C@@H](c3cccc(OCCO)c3)N2C1=O	-0.144	1.14	-0.827	0.385	-0.418	-1.44	0.326 (inactive)	-0.135	-0.872	0.925 (inactive)	1.04	-0.458 (inactive)	0.56 (inactive)	-1.75 (inactive)	3.45 (inactive)	-0.718 (inactive)	-0.47 (inactive)	-0.711 (inactive)	0.0647	0.0871
O=C1C=CC(=O)[C@@H]2CC(COc3ccccc3)=C3[C@@H](CCc4ccccc4)OB(O)C[C@@H]3[C@H]12	-0.491	-1.23	-0.478	-3.22	-3.95	-3.77	-1.83 (inactive)	-1.01	-2.46	-0.108 (inactive)	-0.814	-6.89 (inactive)	-0.971 (inactive)	-2.68 (inactive)	0.212 (inactive)	-0.234 (inactive)	-0.569 (inactive)	-0.422 (inactive)	-0.664	0.0767
COC(=O)[C@@]1(Cc2ccccc2)[C@H]2c3cc(C(=O)N4CCCC4)n(C)c3C[C@H]2CN1C(=O)c1ccccc1	-1.14	0.167	-1.24	0.143	-0.284	0.533	-0.469 (inactive)	-0.0143	-0.827	-0.526 (inactive)	-0.533	0.211 (inactive)	-1.48 (inactive)	0.381 (inactive)	0.976 (inactive)	0.513 (inactive)	-0.396 (inactive)	-0.0676 (inactive)	-0.705	0.391
CC(C)CNC(=O)[C@@]1(c2ccc([N+](=O)[O-])cc2)CC(=O)N(CC23CC4CC(CC(C4)C2)C3)[C@@H]1c1ccc(CO)cc1	-0.642	1.57	-0.715	-2.68	-3.66	0.0331	0.226 (inactive)	-1	0.857	-2.47 (inactive)	-1.69	-0.565 (inactive)	-2.08 (inactive)	-1.23 (inactive)	0.913 (inactive)	-0.813 (inactive)	0.629 (inactive)	1.25 (inactive)	-3.32	-0.193
CCOC(=O)C[C@H]1[C@H](OC(=O)c2ccc(-c3ccccc3)cc2)[C@@H](NC(=O)c2ccc(-c3ccccc3)cc2)c2cc(OCCCO)ccc2N1C(=O)Cc1ccc(OC)cc1	-0.457	0.485	-0.0494	-0.781	0.0196	1.15	0.458 (inactive)	-0.00497	0.413	0.0992 (inactive)	-0.0995	0.353 (inactive)	-0.26 (inactive)	-0.432 (inactive)	0.432 (inactive)	0.0873 (inactive)	0.39 (inactive)	0.372 (inactive)	-0.361	-0.123
C=CCOC(=O)[C@H]1[C@@H]2C(=O)O[C@@H](c3ccccc3)[C@@H](c3ccccc3)N2[C@@H](c2ccc(OCCOC(=O)[C@@H]3C[C@@H]4C(=O)NCC(=O)N4[C@@H]3c3ccc(O)cc3)cc2)[C@]12C(=O)Nc1ccccc12	0.422	0.905	1.49	-0.459	0.776	-1.35	-0.577 (inactive)	-0.831	-1.12	0.677 (inactive)	0.558	-0.0301 (inactive)	1.56 (inactive)	-0.803 (inactive)	2.05 (inactive)	-1.38 (inactive)	0.971 (inactive)	1.61 (inactive)	0.765	-0.121
[N-]=[N+]=NCc1ccccc1C[C@]1(C(=O)O)N=C(c2ccc(OCCCO)cc2)O[C@H]1c1ccccc1	-0.755	-0.4	-0.509	-1.19	-0.388	-1.62	0.336 (inactive)	-0.179	0.181	0.0055 (inactive)	0.922	-2.17 (inactive)	0.111 (inactive)	0.732 (inactive)	0.755 (inactive)	-0.923 (inactive)	-0.168 (inactive)	-0.429 (inactive)	0.525	-0.0482
CCCCCN1CC=CC23O[C@@H]4/C=C\CCC(C)OC(=O)C4[C@H]2C(=O)N(CCCCCO)[C@@H]3C1=O (stereo not given in full)	-0.213	1.56	0.167	0.599	-0.0704	-0.356	0.637 (inactive)	-0.982	-0.617	0.475 (inactive)	0.58	-1.12 (inactive)	0.699 (inactive)	0.121 (inactive)	0.357 (inactive)	-1.01 (inactive)	0.683 (inactive)	0.389 (inactive)	0.522	-0.144
NC(=O)NCC#Cc1ccc2c(c1)[C@]1(C(=O)N2)[C@H](C(=O)NC[C@H](O)c2ccccc2)[C@H]2C(=O)O[C@H](c3ccccc3)[C@H](c3ccccc3)N2[C@@H]1c1ccc(O)cc1	0.423	-1.13	-0.284	-1.32	0.579	-3.36	-2.46 (inactive)	-1.16	-1.49	-0.471 (inactive)	-0.0042	1.56 (inactive)	-0.027 (inactive)	0.389 (inactive)	1.32 (inactive)	2.12 (inactive)	0.346 (inactive)	0.0233 (inactive)	-0.518	0.15
COCCOC(=O)N1C(=O)[C@@]2(c3cc(C#Cc4ccc(OC)cc4)ccc31)[C@H](C(=O)N1CCN(c3ncccn3)CC1)[C@H]1C(=O)O[C@H](c3ccccc3)[C@H](c3ccccc3)N1[C@@H]2c1ccc(O)cc1	1.23	1.26	0.986	0.973	0.806	-0.013	2.2 (inactive)	0.157	0.193	1.31 (inactive)	-0.221	0.558 (inactive)	-1.68 (inactive)	-1.45 (inactive)	1.42 (inactive)	-0.604 (inactive)	-0.0707 (inactive)	1.09 (inactive)	0.0808	0.134
